# Data as given in PubChem BioAssay (EPA / NIEHS).
# The source made the active and inactive calls. How the source made its calls: active means hit-call score of the fitted dose curve at least 0.9, where 1 is the maximum; inactive means score below 0.9.
# Legend:
# Conditions in all cases: mRNA level, 48 h; actives raise or lower the signal
# [1] = read-out: Potassium channel subfamily K member 1 (KCNK1), KCNK1 (gene 3775); test: LTEA_HepaRG_KCNK1: Life Technologies and Expression Analysis (LTEA) Assay for Potassium channel subfamily K member 1 (KCNK1) using HepaRG (AID 2283511)
# Procedure, shortened: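 KCNK1 transcript measured by TaqMan qRT-PCR against three housekeeping genes, after HepaRG cells were treated 48 h with eight half-log concentrations (top 100 uM, 0.5% DMSO). Curves fitted bidirectionally relative to vehicle.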
# [2] = read-out: Keratin 19 (KRT19), KRT19 (gene 3880); test: LTEA_HepaRG_KRT19: Life Technologies and Expression Analysis (LTEA) Assay for Keratin 19 (KRT19) using HepaRG (AID 2283512)
# Procedure, shortened: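 KRT19 transcript levels, measured by Fluidigm qRT-PCR against three housekeeping genes, are fitted for gain or loss of signal relative to DMSO. Human HepaRG cells receive test chemicals (top 100 uM, half-log steps, 0.5% DMSO) for 48 hours.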
# [3] = read-out: JUN Transcription Factor, JUN (gene 3725); test: LTEA_HepaRG_JUN: Life Technologies and Expression Analysis (LTEA) Assay for JUN Transcription Factor using HepaRG (AID 2283513)
# Procedure, shortened: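 Read-out is JUN transcript level by TaqMan qRT-PCR, normalized to ACTB, GAPDH and POLR2A, after 48 h chemical treatment of HepaRG cells. Concentration-response spanned eight half-log points up to 100 uM in 0.5% DMSO.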
# [4] = read-out: Lipase C (LIPC), LIPC (gene 3990); test: LTEA_HepaRG_LIPC: Life Technologies and Expression Analysis (LTEA) Assay for Lipase C (LIPC) using HepaRG (AID 2283514)
# Procedure, shortened: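 LIPC expression was quantified by qRT-PCR against three housekeeping genes (ACTB, GAPDH, POLR2A). Differentiated human HepaRG cells received eight half-log doses (top 100 uM, 0.5% DMSO) in duplicate for 48 h; fitting bidirectional relative to DMSO.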
# [5] = read-out: MicroRNA 122 (MIR122), gene 406906; test: LTEA_HepaRG_MIR122: Life Technologies and Expression Analysis (LTEA) Assay for MicroRNA 122 (MIR122) using HepaRG (AID 2283516); further: the transcript read is the microRNA miR-122
# Procedure, shortened: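 Human liver HepaRG cultures receive test chemicals for 48 h at eight half-log concentrations from 100 uM. Expression is quantified by qRT-PCR with ACTB/GAPDH/POLR2A normalization and fitted bidirectionally against 0.5% DMSO.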
# [6] = read-out: matrix metalloproteinase-10 (MMP10), MMP10 (gene 4319); test: LTEA_HepaRG_MMP10: Life Technologies and Expression Analysis (LTEA) Assay for matrix metalloproteinase-10 (MMP10) using HepaRG (AID 2283517)
# Procedure, shortened: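 Expression measured by TaqMan qRT-PCR with ACTB/GAPDH/POLR2A normalisation after 48 h chemical exposure of HepaRG cells. Eight half-log concentrations, top 100 uM, 0.5% DMSO vehicle, duplicates; gain or loss fitted against vehicle.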
# MYC, MYC (gene 4609) = test: LTEA_HepaRG_MYC: Life Technologies and Expression Analysis (LTEA) Assay for MYC using HepaRG (AID 2283518)
# Procedure, shortened: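 HepaRG, ~100,000 cells/well, collagen I; 48 h plating; serum-free induction medium; 48 h dosing, duplicate, 100 uM top, half-log, 0.5% DMSO; total RNA → qRT-PCR MYC; gain/loss fit vs DMSO.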
# [7] = read-out: matrix metalloproteinase-3 (MMP3), MMP3 (gene 4314); test: LTEA_HepaRG_MMP3: Life Technologies and Expression Analysis (LTEA) Assay for matrix metalloproteinase-3 (MMP3) using HepaRG (AID 2283519)
# Procedure, shortened: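 Fluidigm-based TaqMan qRT-PCR, normalized to ACTB, GAPDH and POLR2A and fitted bidirectionally versus 0.5% DMSO, measured transcript levels. Treatment: duplicate 48 h exposures of HepaRG cells, ~100,000/well, to eight half-log concentrations topping at 100 uM.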
# [8] = read-out: Paternally Expressed 10 (PEG10), PEG10 (gene 23089); test: LTEA_HepaRG_PEG10: Life Technologies and Expression Analysis (LTEA) Assay for Paternally Expressed 10 (PEG10) using HepaRG (AID 2283520)
# Procedure, shortened: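 Human HepaRG cultures are dosed for 48 h across an eight-point half-log series starting at 100 uM, with 0.5% DMSO as vehicle and baseline. Gain or loss of PEG10 transcript is measured by qRT-PCR and fitted in both directions.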
# [9] = read-out: Protein phosphatase 2A (PPP2R4), PTPA (gene 5524); test: LTEA_HepaRG_PPP2R4: Life Technologies and Expression Analysis (LTEA) Assay for Protein phosphatase 2A (PPP2R4) using HepaRG (AID 2283522)
# Procedure, shortened: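 Cells were plated, cultured 48 h, switched to serum-free induction medium, then dosed for 48 h (8 points, max 100 uM, 0.5% DMSO). RNA was isolated and PPP2R4 expression measured by TaqMan qRT-PCR.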
# [10] = read-out: Phosphatase and tensin (PTEN), PTEN (gene 5728); test: LTEA_HepaRG_PTEN: Life Technologies and Expression Analysis (LTEA) Assay for Phosphatase and tensin (PTEN) using HepaRG (AID 2283523)
# Procedure, shortened: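 Read-out: TaqMan qRT-PCR of PTEN transcript, normalized to three housekeeping genes, fitted in both directions against 0.5% DMSO. Differentiated human HepaRG cultures received chemicals for 48 h, eight-point half-log series topping at 100 uM.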
# [11] = read-out: solute carrier (SLC22A1), SLC22A1 (gene 6580); test: LTEA_HepaRG_SLC22A1: Life Technologies and Expression Analysis (LTEA) Assay for solute carrier (SLC22A1) using HepaRG (AID 2283524)
# Procedure, shortened: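 Transcript level of SLC22A1 quantified by qRT-PCR (normalized to three housekeeping genes) after 48 h chemical exposure of HepaRG cells, eight concentrations up to 100 µM, half-log steps, 0.5% DMSO vehicle. Gain or loss relative to DMSO fitted bidirectionally.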
# [12] = read-out: Pyruvate Dehydrogenase Kinase 4 (PDK4), PDK4 (gene 5166); test: LTEA_HepaRG_PDK4: Life Technologies and Expression Analysis (LTEA) Assay for Pyruvate Dehydrogenase Kinase 4 (PDK4) using HepaRG (AID 2283525)
# Procedure, shortened: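 Readout is qRT-PCR of PDK4 transcript, normalized to three housekeeping genes, with bidirectional fitting against 0.5% DMSO vehicle. Differentiated HepaRG cells were treated 48 h in serum-free induction medium, duplicate wells, eight-point half-log series topping at 100 uM.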
# [13] = read-out: NAD(P)H dehydrogenase [quinone] 1 (NQO1), NQO1 (gene 1728); test: LTEA_HepaRG_NQO1: Life Technologies and Expression Analysis (LTEA) Assay for NAD(P)H dehydrogenase [quinone] 1 (NQO1) using HepaRG (AID 2283526)
# Procedure, shortened: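 Transcript induction or suppression is quantified by qRT-PCR in human HepaRG liver cells dosed for 48 hours. Eight half-log concentrations topping at 100 uM are used, with 0.5% DMSO as vehicle and baseline.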
# [14] = read-out: Nuclear factor erythroid 2-related factor 2 (Homo sapiens) (UniProt Q16236); test: LTEA_HepaRG_NFE2L2: Life Technologies and Expression Analysis (LTEA) Assay for Nuclear factor erythroid 2-related factor 2 (NFE2L2) Transcription Factor using HepaRG (AID 2283527);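 on outcome: TaqMan qRT-PCR transcript level normalised to ACTB GAPDH and POLR2A housekeeping genes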
# Procedure, shortened: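 NFE2L2 transcript level was read by qRT-PCR (housekeeping ACTB/GAPDH/POLR2A normalisation) after 48 h chemical treatment of HepaRG in serum-free induction medium. Duplicate 8-point half-log curves, top 100 uM, 0.5% DMSO vehicle; up- or down-regulation fitted against vehicle.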
# [15] = read-out: succinate dehydrogenase complex iron sulfur subunit B (SDHB), SDHB (gene 6390); test: LTEA_HepaRG_SDHB: Life Technologies and Expression Analysis (LTEA) Assay for succinate dehydrogenase complex iron sulfur subunit B (SDHB) using HepaRG (AID 2283528)
# Procedure, shortened: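 HepaRG, 48 h exposure, 8-pt half-log series from 100 uM in 0.5% DMSO, duplicates. Readout: SDHB mRNA by Fluidigm qRT-PCR vs housekeeping genes; bidirectional fit relative to DMSO.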
# [16] = read-out: Signal transducer and activator of transcription 3 (Homo sapiens) (UniProt P40763); test: LTEA_HepaRG_STAT3: Life Technologies and Expression Analysis (LTEA) Assay for Signal transducer and activator of transcription (STAT3) using HepaRG (AID 2283529)
# Procedure, shortened: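 STAT3 transcript quantified by qRT-PCR against three housekeeping genes (ACTB, GAPDH, POLR2A), fitted both directions relative to DMSO. HepaRG cultures exposed 48 h to eight half-log concentrations, top 100 uM, 0.5% DMSO, serum-free induction medium.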
# [17] = read-out: solute carrier (SLCO1B1), SLCO1B1 (gene 10599); test: LTEA_HepaRG_SLCO1B1: Life Technologies and Expression Analysis (LTEA) Assay for solute carrier (SLCO1B1) using HepaRG (AID 2283530)
# Procedure, shortened: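 HepaRG, serum-free induction medium, 48 h dosing, 8-pt half-log from 100 uM, 0.5% DMSO vehicle, duplicates. Readout: SLCO1B1 mRNA, qRT-PCR, ACTB/GAPDH/POLR2A normalization; up or down fit vs DMSO.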
# [18] = read-out: Nuclear factor NF-kappa-B p105 subunit (Homo sapiens) (UniProt P19838); test: LTEA_HepaRG_NFKB1: Life Technologies and Expression Analysis (LTEA) Assay for Nuclear Factor Kappa B Subunit 1 (NFKB1) using HepaRG (AID 2283521)
# Procedure, shortened: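 Differentiated human HepaRG cells were exposed for 48 h in serum-free induction medium to eight concentrations (top 100 uM, half-log steps, 0.5% DMSO), in duplicate. NFKB1 mRNA was measured by TaqMan qRT-PCR, normalized to ACTB/GAPDH/POLR2A, and fitted bidirectionally against DMSO.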
# Chain of Nuclear factor erythroid 2-related factor 2 (Homo sapiens) (Q16236 whole entry, looked up): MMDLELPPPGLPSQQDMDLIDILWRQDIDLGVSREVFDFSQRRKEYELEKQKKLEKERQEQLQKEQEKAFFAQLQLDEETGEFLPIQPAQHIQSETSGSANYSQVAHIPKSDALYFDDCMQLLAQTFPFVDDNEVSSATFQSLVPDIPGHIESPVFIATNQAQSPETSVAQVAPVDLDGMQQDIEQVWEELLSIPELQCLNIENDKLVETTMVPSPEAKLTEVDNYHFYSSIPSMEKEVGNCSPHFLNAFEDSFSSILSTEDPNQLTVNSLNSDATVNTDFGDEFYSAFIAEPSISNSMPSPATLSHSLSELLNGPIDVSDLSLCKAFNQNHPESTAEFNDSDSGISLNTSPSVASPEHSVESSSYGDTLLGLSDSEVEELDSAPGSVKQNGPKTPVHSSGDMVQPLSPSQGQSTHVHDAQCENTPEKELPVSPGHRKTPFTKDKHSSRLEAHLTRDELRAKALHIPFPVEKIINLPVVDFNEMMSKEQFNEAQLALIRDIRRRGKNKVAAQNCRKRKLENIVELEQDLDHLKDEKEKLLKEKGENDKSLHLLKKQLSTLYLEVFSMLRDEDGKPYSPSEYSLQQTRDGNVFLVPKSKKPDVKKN
# Chain of Signal transducer and activator of transcription 3 (Homo sapiens) (P40763 whole entry, looked up): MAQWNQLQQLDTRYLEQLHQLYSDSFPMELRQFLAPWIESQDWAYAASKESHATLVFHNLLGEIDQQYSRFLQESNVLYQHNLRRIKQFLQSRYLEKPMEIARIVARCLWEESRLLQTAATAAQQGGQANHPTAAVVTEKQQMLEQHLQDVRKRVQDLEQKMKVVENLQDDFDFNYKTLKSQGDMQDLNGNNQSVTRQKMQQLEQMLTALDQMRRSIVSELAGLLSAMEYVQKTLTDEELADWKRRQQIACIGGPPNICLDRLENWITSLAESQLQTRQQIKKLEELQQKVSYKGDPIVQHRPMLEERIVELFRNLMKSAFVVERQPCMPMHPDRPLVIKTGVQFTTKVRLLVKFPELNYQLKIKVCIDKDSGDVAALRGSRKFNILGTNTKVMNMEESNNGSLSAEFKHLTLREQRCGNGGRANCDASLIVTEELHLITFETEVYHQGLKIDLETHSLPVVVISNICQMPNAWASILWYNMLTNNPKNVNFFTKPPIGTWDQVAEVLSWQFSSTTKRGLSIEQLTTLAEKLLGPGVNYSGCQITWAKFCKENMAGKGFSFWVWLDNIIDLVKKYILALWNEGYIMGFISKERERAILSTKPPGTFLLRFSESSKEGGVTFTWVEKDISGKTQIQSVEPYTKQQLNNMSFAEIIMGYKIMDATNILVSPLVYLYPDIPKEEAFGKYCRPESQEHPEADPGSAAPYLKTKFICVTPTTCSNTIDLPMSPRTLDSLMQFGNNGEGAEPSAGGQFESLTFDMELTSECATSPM
# Chain of Nuclear factor NF-kappa-B p105 subunit (Homo sapiens) (P19838 whole entry, looked up): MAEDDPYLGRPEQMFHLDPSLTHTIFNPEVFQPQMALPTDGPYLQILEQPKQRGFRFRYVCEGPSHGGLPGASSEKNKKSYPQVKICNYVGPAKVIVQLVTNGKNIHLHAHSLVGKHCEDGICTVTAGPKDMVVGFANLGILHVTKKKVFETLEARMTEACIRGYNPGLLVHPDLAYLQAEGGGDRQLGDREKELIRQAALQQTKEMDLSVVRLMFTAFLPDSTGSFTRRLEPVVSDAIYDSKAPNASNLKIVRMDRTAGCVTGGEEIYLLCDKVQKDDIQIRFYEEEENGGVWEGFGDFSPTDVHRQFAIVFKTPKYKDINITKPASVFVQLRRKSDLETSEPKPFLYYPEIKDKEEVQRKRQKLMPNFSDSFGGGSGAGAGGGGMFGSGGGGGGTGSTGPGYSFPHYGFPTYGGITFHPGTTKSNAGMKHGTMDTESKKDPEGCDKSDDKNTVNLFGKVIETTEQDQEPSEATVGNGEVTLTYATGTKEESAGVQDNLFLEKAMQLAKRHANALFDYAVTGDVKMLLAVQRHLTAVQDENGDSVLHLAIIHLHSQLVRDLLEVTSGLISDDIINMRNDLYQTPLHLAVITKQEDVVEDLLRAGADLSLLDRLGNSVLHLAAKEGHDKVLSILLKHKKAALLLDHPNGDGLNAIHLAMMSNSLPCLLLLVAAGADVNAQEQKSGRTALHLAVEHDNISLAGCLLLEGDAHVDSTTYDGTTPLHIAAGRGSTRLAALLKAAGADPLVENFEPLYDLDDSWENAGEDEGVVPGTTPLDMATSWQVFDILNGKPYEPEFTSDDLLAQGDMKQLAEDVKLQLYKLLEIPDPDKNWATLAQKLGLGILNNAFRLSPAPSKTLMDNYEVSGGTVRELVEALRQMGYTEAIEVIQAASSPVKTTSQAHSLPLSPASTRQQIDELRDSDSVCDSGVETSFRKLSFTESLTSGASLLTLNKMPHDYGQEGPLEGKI
smiles,measurement,setting,value
CCC(C)(C)C(=O)O[C@H]1C[C@@H](C)C=C2C=C[C@H](C)[C@H](CC[C@@H]3C[C@@H](O)CC(=O)O3)[C@H]21,outcome,[1],inactive
same,outcome,[2],inactive
same,outcome,[3],inactive
same,outcome,[4],inactive
same,outcome,[5],inactive
same,outcome,[6],inactive
same,outcome,"MYC, MYC (gene 4609)",inactive
same,outcome,[7],inactive
same,outcome,[8],inactive
same,outcome,[9],inactive
same,outcome,[10],inactive
same,outcome,[11],inactive
same,outcome,[12],inactive
same,outcome,[13],inactive
same,outcome,[14],inactive
same,outcome,[15],inactive
same,outcome,[16],inactive
same,outcome,[17],inactive
CC1=CC(=O)CC(C)(C)C1,outcome,[1],inactive
same,outcome,[2],inactive
same,outcome,[3],inactive
same,outcome,[4],inactive
same,outcome,[5],inactive
same,outcome,[6],inactive
same,outcome,"MYC, MYC (gene 4609)",inactive
same,outcome,[7],inactive
same,outcome,[8],inactive
same,outcome,[9],inactive
same,outcome,[10],inactive
same,outcome,[11],inactive
same,outcome,[12],inactive
same,outcome,[13],inactive
same,outcome,[14],inactive
same,outcome,[15],inactive
same,outcome,[16],inactive
same,outcome,[17],inactive
CCCC(=O)OCC,outcome,[1],inactive
same,outcome,[2],inactive
same,outcome,[3],inactive
same,outcome,[4],inactive
same,outcome,[5],inactive
same,outcome,[6],inactive
same,outcome,"MYC, MYC (gene 4609)",inactive
same,outcome,[7],inactive
same,outcome,[8],inactive
same,outcome,[9],inactive
same,outcome,[10],inactive
same,outcome,[11],inactive
same,outcome,[12],inactive
same,outcome,[15],inactive
same,outcome,[16],inactive
same,outcome,[17],inactive
Oc1ccc2c(c1)-c1ccccc1C2,outcome,[1],inactive
same,AC50,[2],25 µM (active)
same,outcome,[3],inactive
same,outcome,[4],inactive
same,outcome,[5],inactive
same,outcome,[6],inactive
same,AC50,"MYC, MYC (gene 4609)",33.3 µM (active)
same,outcome,[7],inactive
same,outcome,[8],inactive
same,outcome,[9],inactive
same,outcome,[11],inactive
same,AC50,[12],25.2 µM (active)
same,AC50,[14],21.4 µM (active)
same,outcome,[15],inactive
same,outcome,[16],inactive
same,outcome,[17],inactive
CCOC(=O)COc1ccc2c(c1)CC(NCC(O)c1cccc(Cl)c1)CC2 (configuration not stated),outcome,[1],inactive
same,AC50,[2],2.77 µM (active)
same,outcome,[3],inactive
same,AC50,[4],45.8 µM (active)
same,outcome,[5],inactive
same,outcome,[6],inactive
same,outcome,"MYC, MYC (gene 4609)",inactive
same,outcome,[7],inactive
same,outcome,[8],inactive
same,outcome,[18],inactive
same,outcome,[9],inactive
same,outcome,[11],inactive
same,outcome,[12],inactive
same,outcome,[13],inactive
same,outcome,[15],inactive
same,outcome,[16],inactive
same,outcome,[17],inactive
CC(C)=CCCC(C)=CC=O,outcome,[1],inactive
same,outcome,[2],inactive
same,outcome,[3],inactive
same,outcome,[4],inactive
same,outcome,[5],inactive
same,outcome,[6],inactive
same,outcome,"MYC, MYC (gene 4609)",inactive
same,outcome,[7],inactive
same,outcome,[8],inactive
same,outcome,[9],inactive
same,outcome,[10],inactive
same,outcome,[11],inactive
same,outcome,[12],inactive
same,outcome,[14],inactive
same,outcome,[15],inactive
same,outcome,[16],inactive
same,outcome,[17],inactive
CC[C@H](C)C(=O)O[C@H]1C[C@@H](C)C=C2C=C[C@H](C)[C@H](CC[C@@H]3C[C@@H](O)CC(=O)O3)[C@H]21,outcome,[2],inactive
same,outcome,[3],inactive
same,outcome,[4],inactive
same,outcome,[5],inactive
same,outcome,[6],inactive
same,outcome,"MYC, MYC (gene 4609)",inactive
same,outcome,[7],inactive
same,outcome,[8],inactive
same,outcome,[18],inactive
same,outcome,[9],inactive
same,outcome,[11],inactive
same,AC50,[12],16.9 µM (active)
same,outcome,[15],inactive
same,outcome,[16],inactive
same,outcome,[17],inactive
